Pf growth 48h – P. falciparum growth inhibition at 48 hours (one generation). AID 504832. P. falciparum luciferase growth in erythrocytes, 48 h. actives 5.9% (n = 310,000). Potency, µM (titrated, usually from 28.7 µM), without a hit: top-dose activity change, negative = inhibition, actives largely listed as inhibitors; active = well fitted inhibition curve with a large enough effect; inconclusive = small, poorly fitted or top-dose-only effect, or another doubt; inactive = no such curve, though single readings can be large or run the other way; note: % is set by controls: 0 for no effect and ±100 for the full control effect
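Compounds are pin-transferred into medium, infected erythrocytes (2% hematocrit, 0.1% parasitemia final) are added, and plates sit one parasite generation at 37 C in 5% CO2. Detection reagent is then added and luminescence measured.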
SARS PLpro yeast – SARS-CoV PLP inhibition in yeast | actives 0.19% (n = 330,000) | Potency, µM (doses to about 32.9 µM), inactives show at the top dose activity, positive = growth rescue, actives largely listed as activators | S. cerevisiae expressing SARS-CoV PLpro, growth rescue; note: 0% is about no effect; nearly all actives have a fitted effect of over 55% in size
NS1 inh – blocks influenza NS1 protein function | Potency, µM (top dose mostly 46.1 µM), inactives show at the top dose activity, positive = more growth | actives 0.4% (n = 270,000); note: actives are rising curves; nearly all actives have a fitted effect of over 50% in size
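Read-out: OD600 growth recovery of NS1-expressing budding yeast. Cells grown overnight at 30C in -URA glucose medium, washed, resuspended and diluted 1:100 in 2% galactose assay medium, pH 6.0. Same strain lacking NS1 served as positive control.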
RE007 growth inh – less growth of the S. pombe RE007 Vpr strain. Potency, µM (series often up to 92.2 µM), for the others: at the highest dose activity change, negative = less growth, usual class: inhibitors. actives 0.21% (n = 360,000). S. pombe RE007 Vpr strain, BacTiter-Glo ATP luminescence, 24 h; active = well fitted falling curve with a large enough effect; inconclusive = small, poorly fitted or top-dose-only effect; inactive = no such curve, though single readings can be large or run the other way; note: % is set by controls: 0 for no effect and ±100 for the full control effect; nearly all actives have a fitted effect of over 50% in size
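Fission yeast RE007 carrying one integrated HIV-1 vpr copy, seeded at OD 0.01 in PMG+AL medium with 23 nL pinned compound. Grown 24 h at 30 degrees; viability read by BacTiter-Glo luminescence after 5 min.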
Pf growth 96h – P. falciparum growth inhibition at 96 hours. actives 6.9% (n = 320,000). Potency, µM (doses to about 28.7 µM), for the others: at the top dose activity change, negative = inhibition, most hits filed as inhibitors. P. falciparum luciferase reporter growth, 96 h; active = well fitted inhibition curve with a large enough effect; inconclusive = small, poorly fitted or top-dose-only effect, or another doubt; inactive = no such curve, though single readings can be large or run the other way; note: % is set by controls: 0 for no effect and ±100 for the full control effect
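P. falciparum expressing integrated firefly luciferase, in erythrocytes at 2% hematocrit, 0.05% parasitemia, incubated with compounds 96 h at 37 C, 5% CO2. Growth inhibition read as loss of luminescence; two-generation exposure targets delayed-death apicoplast inhibitors.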
* = called active by the depositor; ? = inconclusive; nt = not tested or not shown; [ ] = remark or other dose. Only some compounds are listed: those with a hit (about 9.5% of all), similar ones and a draw of the others. Unless noted, calls come from the whole dose curve. Potency is the fitted concentration of half-maximal effect.

SMILES	Pf growth 48h	SARS PLpro yeast	NS1 inh	RE007 growth inh	Pf growth 96h
Cc1ccccc1	0%	nt	nt	nt	?
CCOC(=O)Cn1c(-c2cccnc2)nc(-c2ccccc2)c1-c1ccccc1	4.1µM*	0%	-4%	-19%	2.3µM*
Cc1cccc(OCCOC(=O)CN2C(=O)NC3(CCCC3)C2=O)c1	58%	-5%	nt	-6%	8%
O=C1NC(c2ccccc2)=C(c2ccc3ccccc3n2)C(c2ccncc2)N1 (stereo unspecified)	-3%	1%	-3%	9%	?
Cn1c(-c2cccc([N+](=O)[O-])c2)cnc1NCc1cccc(F)c1	45%	-1%	-6%	-5%	4.7µM*
CC(C)CN(C(=O)CSc1nn(-c2ccc(Cl)cc2)c(=S)s1)C1CCS(=O)(=O)C1 (stereo unspecified)	8.3µM*	?	?	0%	?
CCOc1ccccc1CNc1ncnc2ccc(-c3c(C)noc3C)cc12	?	-8%	nt	nt	?
CCCCCN=C(N)N/N=C/c1c[nH]c2ccc(OC)cc12	3µM*	nt	nt	-8%	3µM*
COC(=O)C1=C(C)NC(C)=C(C(=O)OC(C)(C)CN(C)CCC(c2ccccc2)c2ccccc2)C1c1cccc([N+](=O)[O-])c1 (stereo unspecified)	1.5µM*	nt	nt	nt	3µM*
COc1ccc(N(CC(=O)N2CCN(C)CC2)S(=O)(=O)c2cc(C)ccc2OC)cc1Cl	-10%	6%	2%	0%	8.3µM*
Cc1ccc(C=Nc2ccccc2C#N)s1	7%	6%	16%	-4%	-2%
COc1ccc(C(=O)NC(CO)c2nnc(SCc3ccc(Cl)c(Cl)c3)n2C)cc1 (stereo unspecified)	-6%	-4%	16%	4%	?
CCCCCCNC(=O)c1c(O)c2cccc3c2n(c1=O)CCC3	11%	-2%	-1%	9%	?
CCN(CC)CCN(C(=O)c1ccc(S(=O)(=O)N(C)C2CCCCC2)cc1)c1nc2c(C)cccc2s1	?	4%	3%	-10%	?
CC1=C(C(=O)OC(C)C)C(c2cccc([N+](=O)[O-])c2)C(C(=O)OC2CN(C(c3ccccc3)c3ccccc3)C2)=C(N)N1 (stereo unspecified)	7.6µM*	nt	nt	nt	-3%
C=CCn1c(SCc2ccccc2C#N)nnc1-c1cc(Br)ccc1O	2.3µM*	-20%	-126%	4%	-1%
Cc1ccc(NC(=O)C[n+]2cc(-c3ccc(C)cc3)n3c2CCC3)cc1	6.6µM*	-1%	-9%	-9%	1.9µM*
O=C1CN(C(=O)c2ccc(Br)o2)C(c2ccccc2)c2cc(F)ccc2N1 (stereo unspecified)	nt	0%	15%	1%	12µM*
Cc1ccc(C)c(NC(=O)C2C3CCCC2C3c2ccccc2)c1 (stereo unspecified)	-6%	11%	5%	0%	12µM*
N#C/C(C(=O)c1ccccc1)=C1/CCCCCN1	145%	5%	-14%	28µM*	15%
O=c1c2ccccc2sn1-c1ccc(Cl)cc1	nt	nt	nt	8.9µM*	nt
COc1cccc(CCN2C(=O)CCC3=C2CCC3=O)c1	nt	nt	nt	15%	nt
CCOC(=O)C1=C(C)NC(C)=C(C(=O)OCC)C1c1ccc([N+](=O)[O-])s1	?	-1%	9%	7%	13µM*
O=C(O)Cn1c(=O)oc2cc(S(=O)(=O)N3CCOCC3)ccc21	nt	nt	8%	nt	nt
COc1cc(C(=O)NCc2nnc(SCC(=O)Nc3cccc(C(F)(F)F)c3)o2)cc(OC)c1OC	-13%	3%	10%	11%	?
SMILES	Pf growth 48h	SARS PLpro yeast	NS1 inh	RE007 growth inh	Pf growth 96h
Cn1c(NC(=O)C[n+]2cc(-c3ccc(Cl)c(Cl)c3)n3c2CCC3)cc(=O)n(C)c1=O	1.3µM*	9%	19%	32µM*	0.83µM*
CCOC(=O)C1NN=C(C(=O)c2ccc(C)cc2)C1c1ccc(C)cc1 (stereo unspecified)	?	-13%	-76%	11%	10µM*
Cn1nc(C(C)(C)C)cc1C(=O)N1CCCCC1c1cc(C(=O)Nc2ccccc2)no1 (stereo unspecified)	nt	nt	nt	-6%	nt
COc1cccc(C2(C)NC(=O)N(CC(=O)Nc3ccc(N4CCOCC4)cc3)C2=O)c1 (stereo unspecified)	nt	5%	nt	-11%	nt
Cc1cc2oc(=O)c3c(c2cc1OC(=O)c1ccco1)CCCC3	23%	1%	-12%	-6%	42%
O=C1c2ccccc2C(=O)N1SC1CCCCC1	55%	-32%	-71%	45µM*	102%
COC(=O)C1(C)COP(=O)(Nc2ccc(OC)cc2)OC1 (stereo unspecified)	nt	nt	nt	3%[18.4 µM]	nt
Cc1ccc(-n2nc(C)cc2NC(=O)COc2cc(C)cc3oc(=O)c4c(c23)CCC4)cc1	?	6%	4%	-3%	9.3µM*
O=C(COC(=O)CN1C(=O)C2CCCCC2C1=O)Nc1cc(F)ccc1F (stereo unspecified)	45%	-6%	nt	-25%	-2%
CCOC(=O)C(=O)N=Nc1c(O)n(C)c2ccccc12	3%	-1%	8%	-5%	-1%
O=S(=O)(Cc1noc(-c2ccccc2Cl)n1)c1ccccn1	253%	0%	3%	6%	138%
COc1ccc(-c2csc(NC(=O)C(CC(=O)O)N3CCOCC3)n2)cc1 (stereo unspecified)	1.3µM*	nt	16%	-5%	12µM*
Cc1ccc(C)c(N2N=C(C(=O)Nc3ccc(N4CCOCC4)cc3)CCC2=O)c1	?	-18%	nt	-4%	66%
CCOC(=O)c1csc(N)c1-c1ccc([N+](=O)[O-])cc1	-22%	-6%	2%	-6%	-17%
COC(=O)c1cccc(-n2sc3ccccc3c2=O)c1	?	-8%	nt	?	14%
Cc1cccc(C)c1NC(=O)C[n+]1cc(-c2ccccc2)n2c1CCC2	?	0%	-5%	1%	12µM*
CNc1ccccc1C(C)(C)c1cc(-c2ccc(F)cc2)no1	?	-14%	-10%	15%	8.3µM*
CCOC(=O)C1=C(C)NC(C)=C(C(=O)OC)C1c1cccc([N+](=O)[O-])c1 (stereo unspecified)	5.9µM*	6%	-31%	3%[18.4 µM]	?
CC(C)(C)OC(=O)NC(CCNC=C1C(=O)OC(C)(C)OC1=O)C(=O)O (stereo unspecified)	23%	6%	-9%	18%	8.3µM*
C/C(=N\NC(=S)Nc1cccc(C)c1)c1ccccc1	?	?	-43%	-10%	5.2µM*
CCN(Cc1ccccc1)S(=O)(=O)c1ccc(S(=O)(=O)N(Cc2cccc(OC)c2)CC2CCCO2)cc1 (stereo unspecified)	nt	-1%	14%	17%	5.2µM*
COCCCNC(=O)c1cc(Sc2nnc(C)s2)nc2ccccc12	-51%	0%	2%	-3%	3%

Source: PubChem
